Measurements: PubChem BioAssay
Calls of active or inactive are those of the source.

Experiment: budding yeast growth modifiers under rapamycin – strain BY4716, OD600, 96 h, primary screen (AID 1091); also: test concentration not given here
Settings: S. cerevisiae BY4716 + rapamycin, higher = more signal, called active from +8 up or from −8 down

z-score, inactive:
O=c1cccc(CCc2ccccc2)o1 0.102
COc1ccc([Si](C)(C)[C@H]2[C@H](CCn3cc(CCO)nn3)O[C@@]3(C(=O)N(Cc4ccc(N5CCOC5=O)cc4)c4ccccc43)[C@@H]2C)cc1 4.55
C=CC[C@@H](OC(=O)Nc1ccc(OC)cc1)c1ccc(O)c2ccccc12 -1.31
CC(c1ccccc1)C(O)C1C=CC2C(=O)NC(=O)C2N1Nc1ccccn1 (stereo unspecified) 1.17
CC(C)CNC(=O)[C@@H]1c2ccccc2C(=O)N(Cc2cc(C(F)(F)F)cc(C(F)(F)F)c2)[C@H]1c1ccc(CO)cc1 -0.706
C[C@]1(C(=O)NCc2ccccc2)c2ccccc2C(=O)N(Cc2cc(F)cc(C(F)(F)F)c2)[C@H]1c1ccc(CO)cc1 -0.0212
O=C1O[C@H](c2ccccc2)[C@H](c2ccccc2)N2[C@H]1[C@@H](C(=O)Nc1nc3ccccc3s1)[C@]1(C(=O)Nc3ccccc31)[C@H]2c1ccc(O)cc1 0.677
CN(C)CCCNC(=O)[C@@]1(Cc2ccccc2I)c2ccccc2C(=O)N(Cc2ccccc2C(F)(F)F)[C@H]1c1ccc(CO)cc1 -2.58
CCCCCN1CC=CC23O[C@@H]4C=CCOC(=O)[C@@H]4[C@H]2C(=O)N(CCCO)[C@@H]3C1=O (stereo partly specified) -1.05
C=C(CCCC)/C(=C/C[C@H](OC(C)=O)c1ccc(CO)o1)c1cnc2ccccc2c1 1.37
CC(C)NC(=O)[C@@]1(Cc2ccccc2I)c2ccccc2C(=O)N(Cc2ccccc2)[C@H]1c1ccc(CO)cc1 -0.291
O=C1C2C=CC(C(O)c3ccc(B(O)O)cc3)N(Nc3ccccc3)C2C(=O)N1c1ccccc1 (stereo unspecified) 0.642
O=C1C[C@]2(c3ccc([N+](=O)[O-])cc3)C(=O)N(CC(F)(F)F)c3cc(CO)ccc3[C@H]2N1CC12CC3CC(CC(C3)C1)C2 -1.69
N#Cc1ccc(NN2C(C(O)c3cccs3)C=CC3C(=O)N(c4ccccc4)C(=O)C32)cc1 (stereo unspecified) 2.72
COCCOC(=O)N1C(=O)[C@@]2(c3cc(C#CCNC(N)=O)ccc31)[C@H](C(=O)N1CCc3cc(OC)c(OC)cc3C1)[C@H]1C(=O)O[C@H](c3ccccc3)[C@H](c3ccccc3)N1[C@@H]2c1ccc(OCCO)cc1 4.41
CC(=O)Nc1cc(Br)ccc1C(=O)O 0.178
C=CCOC(=O)[C@@H]1[C@H]2C(=O)O[C@H](c3ccccc3)[C@H](c3ccccc3)N2[C@H](c2ccc(OCCOC(=O)[C@@H]3C[C@@H]4C(=O)N[C@@H](Cc5ccccc5)C(=O)N4[C@@H]3c3cccc(OCCO)c3)cc2)[C@@]12C(=O)Nc1ccc(I)cc12 4.55
[N-]=[N+]=NCc1ccccc1C[C@]1(C(=O)O)N=C(c2ccc(OCCCO)cc2)O[C@H]1c1ccccc1CN=[N+]=[N-] -1.92
NCCCCCNC(=O)[C@H]1C[C@H]2C(=O)NCC(=O)N2[C@H]1c1cccc(OCCO)c1 -0.189
COc1cc2c(cc1OC)CN(C(=O)[C@@H]1[C@H]3C(=O)O[C@H](c4ccccc4)[C@H](c4ccccc4)N3[C@H](c3ccccc3OCCO)[C@@]13C(=O)Nc1ccc(C#CCNC(N)=O)cc13)CC2 3.09
C=C(COC)C(=O)CC[C@H](OC(C)=O)c1cccc(OCCO)c1 -0.0523
CCOC(=O)C[C@H]1[C@H](OC(=O)Cc2ccc3c(c2)OCO3)[C@@H](NC(=O)C2CCCCC2)c2cc(OCCCO)ccc2N1C(=O)Cc1ccc(OC)cc1 -0.558
COCCOC(=O)N1C(=O)[C@@]2(c3cc(C#CCNC(N)=O)ccc31)[C@H](c1ccc(OCCO)cc1)N1[C@H](c3ccccc3)[C@H](c3ccccc3)OC(=O)[C@H]1[C@@H]2C(=O)N1CCc2cc(OC)c(OC)cc2C1 4.56
COCCOC(=O)N1C(=O)[C@@]2(c3cc(C#CC4(O)CCCCCC4)ccc31)[C@H](C(=O)N1CCCCCCC1)[C@H]1C(=O)O[C@H](c3ccccc3)[C@H](c3ccccc3)N1[C@@H]2c1ccccc1OCCO 3.73
C=C(COC)/C(=C/C[C@H](OC(=O)c1ccncc1)c1cccc(OCCO)c1)c1cc(C(=O)OC)ccc1OC -0.429
COc1c(C)cc(-c2cc3c(c(-c4ccc(Oc5ccccc5)cc4)n2)[Si](C(C)C)(C(C)C)OC3)cc1C 2.03
